Values without a mark were called inactive. Activity calls are given as the source filed them.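 How the source made its calls: active means thallium flux through the channel raised or lowered by more than 3 SD from vehicle-only wells, actives on both sides; inactive means the rest.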

Drawing on PubChem BioAssay, this text covers log fold change Tl+ flux for 27 compounds.

The test system of the assay is R275C/beta2Delta. Kind of assay: BK channel mutant inhibitors and activators – cell-based, U2OS BacMam, thallium flux, beta subunits, selectivity assay, profiling panel (AID 1259406).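 Further: initial slope of Thallos dye fluorescence rise after thallium is added; log ratio against the mean of 0.3% DMSO vehicle wells on the same plate.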 The note with it: U2OS BacMam BK variants, at 30 µM.
For `O=C1N=C(O)CN1N=Cc1ccc(-c2ccc([N+](=O)[O-])cc2)o1`, the log fold change Tl+ flux is 0.0141. Regarding `CC(=O)O[C@@]12CO[C@@H]1C[C@H](O)[C@@]1(C)C(=O)[C@H](O)C3=C(C)[C@@H](OC(=O)[C@H](O)[C@@H](NC(=O)OC(C)(C)C)c4ccccc4)C[C@](O)([C@@H](OC(=O)c4ccccc4)[C@H]21)C3(C)C`, the log fold change Tl+ flux was 0.0412. In the case of `CC1c2cccc(O)c2C(O)=C2C(=O)[C@]3(O)C(O)=C(C(N)=O)C(=O)[C@@H](N(C)C)[C@@H]3C[C@@H]21` (some centres not stated) it was -0.00508; in that of `CO[C@H]1C=CO[C@@]2(C)Oc3c(C)c(O)c4c(O)c(c(C=NN5CCN(C6CCCC6)CC5)c(O)c4c3C2=O)NC(=O)C(C)=CC=C[C@H](C)[C@H](O)[C@@H](C)[C@@H](O)[C@@H](C)[C@H](OC(C)=O)[C@@H]1C`, 0.0465; in that of `C=CC1=C(C(=O)O)N2C(=O)[C@@H](NC(=O)C(=NO)c3csc(N)n3)[C@H]2SC1`, 0.037. In the case of `C[C@H]1O[C@@H](O[C@H]2[C@@H](O)C[C@H](O[C@H]3[C@@H](O)C[C@H](O[C@H]4CC[C@@]5(C)[C@H](CC[C@@H]6[C@@H]5C[C@@H](O)[C@]5(C)C(C7=CC(=O)OC7)CC[C@]65O)C4)O[C@@H]3C)O[C@@H]2C)C[C@H](O)[C@@H]1O` (some centres not stated) it was -0.0151; in that of `CON=C(C(=O)N[C@@H]1C(=O)N2C(C(=O)O)=C(COC(N)=O)CS[C@H]12)c1ccco1`, -0.0289; in that of `Cc1cc(=O)oc2cc(NC(=O)C3CCC(=O)N3)ccc12` (configuration not stated), -0.00476. To `N[C@@H](C(=O)N[C@@H]1C(=O)N2C(C(=O)O)=C(CSc3cn[nH]n3)CS[C@H]12)c1ccc(O)cc1` (tested in a mixture with another compound) belongs 0.0029; to `CN1CCN2c3ncccc3Cc3ccccc3[C@@H]2C1`, 0.0645; to `C=CC[C@@H]1C=C(C)C[C@H](C)C[C@H](OC)[C@H]2O[C@@](O)(C(=O)C(=O)N3CCCC[C@H]3C(=O)O[C@H](/C(C)=C/[C@@H]3CC[C@@H](O)[C@H](OC)C3)[C@H](C)[C@@H](O)CC1=O)[C@H](C)C[C@@H]2OC`, 0.123 (active). Consider `CO[C@H]1C=CO[C@@]2(C)Oc3c(C)c(O)c4c(O)c(c5c(c4c3C2=O)NC2(CCN(CC(C)C)CC2)N=5)=NC(=O)C(C)=CC=C[C@H](C)[C@H](O)[C@@H](C)[C@@H](O)[C@@H](C)[C@H](OC(C)=O)[C@@H]1C`, for which the log fold change Tl+ flux is -0.0385. Turning to `CN(C)S(=O)(=O)c1ccc2c(c1)/C(=C\CCN1CCNCC1)c1ccccc1S2`, the log fold change Tl+ flux was 0.019. In the case of `CCC(=O)NS(=O)(=O)c1ccc(-c2c(-c3ccccc3)noc2C)cc1` it was -0.00297; in that of `C[C@]12C=CC(=O)C=C1CC[C@@H]1[C@@H]2[C@@H](O)C[C@@]2(C)[C@H]1CC[C@]2(O)C(=O)COC(=O)CCC(=O)O`, -0.00108; in that of `CN(C)CC/C=C1/c2ccccc2COc2ccccc21`, 0.0478. In the case of `CC(=O)NCCCCCCNC(C)=O`, the log fold change Tl+ flux was -0.0786. In the case of `CO[C@H]1C=CO[C@@]2(C)Oc3c(C)c(O)c4c(O)c(c5c(nc6cc(C)ccn65)c4c3C2=O)NC(=O)C(C)=CC=C[C@H](C)[C@H](O)[C@@H](C)[C@@H](O)[C@@H](C)[C@H](OC(C)=O)[C@@H]1C` it was -0.0244; in that of `CO[C@H]1O[C@@H]2O[C@@]3(C)CC[C@H]4[C@H](C)CC[C@@H]([C@H]1C)[C@@]24OO3`, -0.00466. As for `CC(C)CC(NC(=O)C(COC(C)(C)C)NC(=O)C(Cc1ccc(O)cc1)NC(=O)C(CO)NC(=O)C(Cc1c[nH]c2ccccc12)NC(=O)C(Cc1cnc[nH]1)NC(=O)C1CCC(=O)N1)C(=O)N[C@@H](CCCN=C(N)N)C(=O)N1CCCC1C(=O)NNC(N)=O` (some centres not stated), the log fold change Tl+ flux is -0.00625.

For `COCCCCC(=NOCCN)c1ccc(C(F)(F)F)cc1`, the log fold change Tl+ flux was 0.0321. To `CCN(CC)CCOc1ccc(C(=C(Cl)c2ccccc2)c2ccccc2)cc1` belongs -0.00533; to `CO[C@H]1/C=C/O[C@@]2(C)Oc3c(C)c(O)c4c(O)c(c(C=NN5CCN(C6CCCC6)CC5)c(O)c4c3C2=O)NC(=O)/C(C)=C\C=C\[C@H](C)[C@H](O)[C@@H](C)[C@@H](O)[C@@H](C)[C@H](OC(C)=O)[C@@H]1C`, 0.0213; to `O=C1CN(N=Cc2ccc([N+](=O)[O-])o2)C(=O)N1`, 0.0336. To `C=CC1=C(C(=O)O)N2C(=O)[C@@H](NC(=O)C(=NOCC(=O)O)c3csc(N)n3)[C@H]2SC1` belongs 0.0194; to `COc1cc(N)c(Cl)cc1C(=O)N[C@@H]1CCN(CCCOc2ccc(F)cc2)C[C@@H]1OC`, 0.039; to `COCC1=C(C(=O)OC(C)OC(=O)OC(C)C)N2C(=O)[C@@H](NC(=O)C(=NOC)c3csc(N)n3)[C@H]2SC1` (some centres not stated), 0.0293.
